Each structure is given as a SMILES string. Screen size: about 2,400 compounds; about 1,400 (58%) were called active. The set was probably picked from earlier hits. The list shows a part of the results. Unmarked numbers belong to inactive results.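 Rule for the calls: active = inhibition of 30% or more at any tested dose; inconclusive = primary hits over the limit that were never retested; inactive = the rest.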

This test in a line: ADP Hunter readout inhibition without MgcRacGAP – biochemical, coupled enzyme counter-screen, artefact control for MgcRacGAP inhibitor project, dose response (AID 624351).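 For inhibition: 0% = median positive control wells and 100% = median negative control wells.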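 Note: signal is the ADP detection kit reading of free GDP without any GAP enzyme.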 The following applies: fluorescence, no MgcRacGAP; series mostly up to 80 µM; inhibition: at the top concentration.
On to `OCCN1CCN(CC(O)COC(c2ccc(F)cc2)c2ccc(F)cc2)CC1` (configuration not stated), for which the inhibition – broadly, the relative decrease from the control value, in per cent – was 18.1%.

For the compound `CCN(Cc1ccccc1)C1CCN(Cc2ccc(SC)cc2)CC1`, the “inhibition” value is 17.8%.

As for `CCOc1cc(/C=N/NC(=O)c2ccccc2-n2cccc2)ccc1O`, the IC50 was 44.9 µM (active).

On to `Cc1cccc(C)c1OCCCCN1CCNCC1`, for which the “inhibition” value is 22.1%.

For `CC(C(=O)Nc1ccc2c(c1)OCO2)N1CCN(C)CC1` (configuration not stated), the “inhibition” value was 26.4%.

Regarding `CN(C)c1ccc(/C=C2/NC(=O)NC2=O)cc1`, the IC50 is 52.8 µM (active).

For `Cc1c(NC(=O)CNCc2ccc3c(c2)OCO3)c(=O)n(-c2ccccc2)n1C`, the “inhibition” value is 6.4%.

As to `CCc1ccc(/C(C)=N/NC(=O)CNC(=O)/C=C/c2ccco2)cc1`, the “inhibition” value is -0.57%.

For `CCCSC1=N/C(=C\C=C\c2ccco2)C(=O)S1`, the “inhibition” value is -4.75%.

As for `Cc1cc(-c2n[nH]c(=S)n2/N=C/c2cccs2)n[nH]1`, the concentration for half-maximal inhibition (IC50) was 78.7 µM (active).

As to `COc1ccc(Oc2c(-c3ccc(O)cc3O)n[nH]c2C)cc1`, the IC50 is 49.1 µM (active).

For `Cc1cccc(N2CCC(N=CN(C)C)=N2)c1`, the IC50 is 27.8 µM (active).

For the compound `O=C(Cn1c(C(=O)NCC2CCCO2)cc2sccc21)c1ccccc1` (configuration not stated), the concentration for half-maximal inhibition (IC50) was 81.6 µM (active).

With `Cc1cc(NS(=O)(=O)c2ccc(Nc3nc(-c4ccc(O)cc4)cs3)cc2)no1`, the IC50 was 30.2 µM (active).

Regarding `Cc1cc(=O)[nH]c2c(N=Nc3ccc(O)cc3)c(N)nn12`, the half-inhibitory concentration (IC50) was 13.2 µM (active).

`O=C(/C=C/c1ccc(O)c(O)c1)NC(=O)c1ccccc1O`: the half-maximal inhibitory concentration (IC50) was 21.9 µM (active).

As for `Cc1cc(C)c(OCCCCNCc2ccccc2)c(Cl)c1`, the “inhibition” value is 19.3%.

Regarding `COc1cc(/C=N/Nc2cccc3cccnc23)cc(OC)c1O`, the “inhibition” value is 4.91%.

With `Cc1ccccc1N1C(S)=C(C#N)C(=O)NC12CCCCC2`, the “inhibition” value is 4.18%.

`S=c1[nH]nc(Nc2ccccc2Cl)s1`: the IC50 is 51.9 µM (active).

Take `O=C(c1c(Cl)cccc1Cl)N1CCN(c2cccc3[nH]ccc23)CC1`: the half-maximal inhibitory concentration (IC50) was 50.9 µM (active).

As to `CCOc1cc(/C=C(\C#N)C(=O)NCc2cccnc2)ccc1O`, the IC50 was 45.3 µM (active).

As to `CCOc1ccc(CN2CCN(Cc3c[nH]c4ccccc34)CC2)cc1`, the “inhibition” value is 26.6%.

Turning to `COc1cc(/C=C/C(=O)OCC(=O)N2CCCc3ccccc32)ccc1O`, the IC50 was 27.8 µM (active).

In the case of `COc1cc(/C=N/NC(=O)c2ccc3c(c2)OCO3)ccc1O`, the half-inhibitory concentration (IC50) (usually the concentration at which inhibition is half-maximal) is 31.9 µM (active).

Turning to `COc1ccc(CN2CCN(Cc3ccc4ccccc4c3)CC2)cc1OC`, the “inhibition” value was 15%.

Regarding `CCOC(=O)c1c(-c2ccccc2)csc1NC(=O)C(C)NCCCN1CCOCC1` (configuration not stated), the “inhibition” value is 22.2%.

`CCc1cc(/C(Cc2cscn2)=N\O)c(O)cc1O`: the half-maximal inhibitory concentration (IC50) is 52.1 µM (active).

Turning to `O=[N+]([O-])c1ccc(N/N=C/c2ccc[nH]2)cc1`, the 50% inhibitory concentration (IC50) was 41.1 µM (active).

Consider `O=C(Cn1sc2ccccc2c1=O)Nc1ccc(F)cc1`, for which the “inhibition” value is 6.79%.

As to `CSc1ccc(CN2CCC(N3CC(C)OC(C)C3)CC2)cc1` (configuration not stated), the “inhibition” value was 24.7%.

Regarding `O=C(/C=C/c1ccco1)NC(=S)Nc1ccc(C(=O)O)cc1`, the “inhibition” value was -1.18%.

For the compound `COc1ccccc1CNCC(=O)NCc1ccc(C)cc1`, the “inhibition” value is 16.4%.

In the case of `c1cc(CN2CCN(C3CCCCCC3)CC2)ccn1`, the “inhibition” value is 23.8%.

Consider `COC(=O)CC1SC(=O)NC1=Nc1ccc(O)cc1` (configuration not stated), for which the 50% inhibitory concentration (IC50) is 60.2 µM (active).

Turning to `Oc1ccc(NCc2ccccc2OCc2ccccc2F)cc1`, the “inhibition” value is -18.7%.

Take `N#CC1=C(S)N(c2ccccc2)C(c2ccc(-c3cccc(Cl)c3)o2)NC1=O` (configuration not stated): the “inhibition” value is 3.56%.

Regarding `CN(C)CCNC(C(=O)Nc1cccc(C(F)(F)F)c1)c1ccccc1` (configuration not stated), the “inhibition” value is 27.1%.

As to `O=C(NC(=S)N1CCN(c2ccc(O)cc2)CC1)c1ccco1`, the half-inhibitory concentration (IC50) is 38.7 µM (active).

With `O=C(COc1ccccc1[N+](=O)[O-])N/N=C/c1ccc(O)cc1`, the IC50 is 70.9 µM (active).

In the case of `COc1cc(CN2CCC(C(=O)NC3CCCC3)CC2)ccc1O`, the “inhibition” value was 15.2%.

With `N#Cc1c(Nc2ccc(Cl)cc2)s[nH]c1=O`, the “inhibition” value is 5.36%.

As to `O=C1N/C(=C\c2ccc(O)cc2)C(O)=C1C=NCc1ccccc1`, the IC50 was 16 µM (active).

Regarding `COc1ccccc1CNCC(=O)Nc1ccccc1-n1cccc1`, the “inhibition” value is 8.83%.

Take `CC(C)(C)N(Cc1ccc2c(c1)OCO2)C(=O)/C=C\S(=O)c1ccccc1` (configuration not stated): the “inhibition” value is 1.78%.

With `CCOC(=O)c1[nH]c(=S)n(Cc2ccccc2)c1C(=O)OCC`, the 50% inhibitory concentration (IC50) is 41.9 µM (active).

As for `CC(C)N(c1ccccc1)c1ccc(NC(=S)NCCN(C)C)cc1`, the “inhibition” value was 9.78%.

For `N#Cc1c(Nc2ccccc2)s[nH]c1=O`, the “inhibition” value was 3.41%.

`COc1c(-c2ccc(O)c(O)c2)oc2cc(O)cc(O)c2c1=O`: the concentration for half-maximal inhibition (IC50) was 34 µM (active).

With `O=[N+]([O-])c1ccc(C2CC(c3ccccc3)=Nc3ccccc3S2)cc1` (configuration not stated), the “inhibition” value is 2.52%.

`CC(C(=O)N(C)Cc1ccccc1)N1CCN(C/C=C/c2ccccc2)CC1` (configuration not stated): the “inhibition” value was 18%.

On to `Cc1ccc(S(=O)(=O)N2CCN(C(=O)CN3CCN(c4ccc(O)cc4)CC3)CC2)cc1`, for which the IC50 is 34.6 µM (active).

Regarding `O=C(O)c1cc(N2N=C(C(F)(F)F)/C(=C/C=C/c3ccco3)C2=O)ccc1Cl`, the “inhibition” value was 12.8%.

For `COc1cc(/C=N/Nc2cc(C)nc(NS(=O)(=O)c3ccccc3)n2)ccc1O`, the IC50 was 41 µM (active).

Turning to `O=c1oc(-c2ccc(O)c(O)c2)cc2cc(O)cc(O)c12`, the half-inhibitory concentration (IC50) is 23 µM (active).

As to `COc1ccc(/C=N\NC(=O)c2ccc(=O)[nH]n2)cc1O`, the concentration for half-maximal inhibition (IC50) was 26 µM (active).

In the case of `Cc1sc2ncnc(N/N=C/c3ccc(O)cc3)c2c1C`, the IC50 was 48.3 µM (active).

With `COc1ccc(NC2CCCN(C(=O)c3cccc(N(C)C)c3)C2)cc1` (configuration not stated), the IC50 is 74.8 µM (active).

Regarding `Cc1ccc(C2=NOC(=O)/C2=C\c2ccc(C)o2)cc1`, the “inhibition” value was -3.56%.

In the case of `Cc1cc(C)cc(-n2c3nc4ccccc4nc3c3c(=O)n(Cc4ccco4)cnc32)c1`, the “inhibition” value was -1.1%.

Regarding `C=C1c2cccc(O)c2C(=O)C2C(=O)[C@]3(O)C(=O)C(C(N)=O)C(=O)[C@@H](N(C)C)[C@@H]3[C@@H](O)[C@H]12` (some centres not stated), the “inhibition” value was -8.67%.

Consider `C#CCOCCOCCOCCNc1nc(N2CCN(C(=O)[C@H](CCCCN)n3cc([C@@H](N)C(C)CC)nn3)CC2)nc(N2CCN(C(=O)[C@H](CCCCN)n3cc([C@@H](N)CC(C)C)nn3)CC2)n1` (some centres not stated), for which the “inhibition” value was 3.89%.

On to `O=C(N/N=C/c1ccc(N2CCOCC2)s1)c1ccc(O)cc1`, for which the IC50 is 25.2 µM (active).

`CCS(=O)(=O)NC(C)C(c1cccs1)N1CCN(c2ccc(OC)cc2)CC1` (configuration not stated): the IC50 was 81.8 µM (active).

For the compound `COc1cc(-c2ncc3ccccn23)cc(OC)c1OC`, the “inhibition” value was 23.4%.

Consider `Cc1cccc2c(N)c3c(nc12)N(C)CC3`, for which the “inhibition” value is -29.6%.

Regarding `CN(Cc1ccccc1)C(=O)C1CCCN(Cc2ccc(Cl)cc2)C1` (configuration not stated), the “inhibition” value is 13.7%.
